# Bioassay records as filed in PubChem.
# Sampled rows, rich in hits. Any-hit rate of the full collection: about 2.3%.
# Mcl1 Bid PPI: Mcl-1/Bid binding inhibitors, primary screen, biochemical, TR-FRET, 1536-well; Induced myeloid leukemia cell differentiation protein Mcl-1 (Homo sapiens), Q07820; TR-FRET Mcl-1/Bid-Dy647 peptide binding; inhibition, % at 21.7 µM; 220,000 tested, 0.97% active; AID 1021, 2008;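 active = compounds that cut the binding signal by more than half at the single screening dose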;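 note: His-tagged Mcl-1 with europium anti-His antibody binding Bid BH3 peptide; 0% = Mcl-1 plus peptide wells and 100% = peptide-only wells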
# Target sequence (Q07820 whole entry, looked up): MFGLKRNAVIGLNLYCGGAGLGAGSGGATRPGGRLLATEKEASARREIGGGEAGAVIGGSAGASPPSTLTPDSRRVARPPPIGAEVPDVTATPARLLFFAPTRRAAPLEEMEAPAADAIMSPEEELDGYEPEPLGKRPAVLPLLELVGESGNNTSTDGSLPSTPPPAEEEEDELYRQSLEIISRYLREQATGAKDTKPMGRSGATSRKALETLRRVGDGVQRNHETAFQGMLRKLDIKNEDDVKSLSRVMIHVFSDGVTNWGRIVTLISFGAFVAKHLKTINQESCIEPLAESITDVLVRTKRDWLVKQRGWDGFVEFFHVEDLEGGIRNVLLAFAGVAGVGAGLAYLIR
# GLD-1 TGE inh: GLD-1/TGE RNA complex disruptors, primary screen, biochemical, fluorescence polarization | Female germline-specific tumor suppressor gld-1 (Caenorhabditis elegans), Q17339 | purified GLD-1 + fluorescein TGE RNA | inhibition, % at 5.96 µM | 320,000 tested, 0.44% active;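 active = percent inhibition above a per-plate cutoff, the plate mean of test compounds plus 3 SD, cut at about 30% in these data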;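 note: 0% = DMSO wells with GLD-1 and probe and 100% = wells lacking GLD-1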
# Mcl-1 Bim block: inhibitors of Bim peptide binding to Mcl-1, primary screen, biochemical, bead-based flow cytometry, multiplex. Induced myeloid leukemia cell differentiation protein Mcl-1 (Homo sapiens), Q07820. Bim peptide-Mcl-1 binding. inhibition, % at 10 µM. 190,000 tested, 0.1% active. AID 1009, 2008; in the data active = inhibition above about 40%;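 note: 0% = no compound tracer wells and 100% = peptide blocker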
# MCL1-BIM inh: inhibitors of MCL1 binding to BIM-BH3, primary screen, biochemical, fluorescence polarization. Induced myeloid leukemia cell differentiation protein Mcl-1 (Homo sapiens), Q07820. GST-MCL1 / FITC-Bim-BH3 fluorescence polarization. inhibition, % at 10.9 µM. 320,000 tested, 0.68% active;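 active = inhibition above the mean inhibition of all tested compounds plus 3 SD, set per campaign, cut at about 40% in these data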;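 note: 0% = DMSO wells and 100% = unlabeled Bim-BH3 peptide control; higher means more loss of mP so more displacement of Bim peptide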
# Mcl1-Noxa inh: Mcl-1/Noxa binding inhibitors, primary screen, biochemical, TR-FRET, 1536-well; inhibition, % at 21.7 µM; TR-FRET Mcl-1/Noxa peptide binding, 2 h; 220,000 tested, 1.5% active;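 active = compounds that cut the protein-peptide binding signal by more than 50% relative to plate controls in a single-dose test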;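 note: His-tagged Mcl-1 with rhodamine Noxa BH3 peptide and terbium anti-His antibody; 0% = Mcl-1 plus Noxa peptide wells and 100% = peptide-only wells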
# Bcl-xL primary: inhibitors of human Bcl-xL, primary screen, biochemical, fluorescence polarization, HTS; Bcl-2-like protein 1 (Homo sapiens), Q07817; GST-Bcl-xL / FITC-Bim BH3 peptide fluorescence polarization; inhibition, % at 10.9 µM; 320,000 tested, 0.7% active;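 active = inhibition above the mean of all tested compounds plus 3 SD, cutoff set per campaign, cut at about 30% in these data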;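 note: 0% = DMSO wells and 100% = unlabeled Bim-BH3 peptide competitor; inhibitors lower millipolarization by displacing the labeled peptide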
# Target sequence (Q07817 whole entry, looked up): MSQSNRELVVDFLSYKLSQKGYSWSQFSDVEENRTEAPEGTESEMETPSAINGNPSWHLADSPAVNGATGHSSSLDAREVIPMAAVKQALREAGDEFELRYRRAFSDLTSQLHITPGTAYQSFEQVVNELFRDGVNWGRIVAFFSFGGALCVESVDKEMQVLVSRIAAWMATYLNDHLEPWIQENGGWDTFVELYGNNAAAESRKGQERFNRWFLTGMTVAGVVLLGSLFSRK
# BCLXL inh confirm: Bcl-xL inhibitors blocking Bim BH3 binding, confirmation, counter-screen for MCL1 inhibitor project, biochemical, fluorescence polarization | GST-Bcl-xL / FITC-Bim BH3 peptide FP binding | AID 2166, 2009 | 1,700 tested, 54% active | inhibition, % at 10.9 µM | shares compounds with MCL1-BIM inh;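 active = inhibition above a cutoff equal to the mean inhibition of all tested compounds plus 3 SD, cut at about 30% in these data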;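 note: 0% = DMSO wells and 100% = unlabeled Bim BH3 control peptide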
# MCL1 inh confirm: inhibitors of MCL1 binding to BIM-BH3, confirmation, biochemical, fluorescence polarization, triplicate | shares compounds with MCL1-BIM inh | inhibition, % at 10.9 µM | GST-MCL1 / FITC-Bim-BH3 fluorescence polarization | 1,700 tested, 61% active;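 active = inhibition above the average of all tested compounds plus 3 SD, cut at about 40% in these data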;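 note: 0% = DMSO wells and 100% = unlabeled Bim-BH3 control peptide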
# Numbers without * were called inactive; · = no result shown; + = active, no number.
SMILES,Mcl1 Bid PPI,GLD-1 TGE inh,Mcl-1 Bim block,MCL1-BIM inh,Mcl1-Noxa inh,Bcl-xL primary,BCLXL inh confirm,MCL1 inh confirm
O=C(CN1C(=O)/C(=C2\SC(=S)N(CCS(=O)(=O)O)C2=O)c2ccccc21)Nc1cccc(Br)c1,·,0,·,103*,·,21,26,94*
O=S(=O)(O)c1cccc2c(N=Nc3ccc(O)c4ncccc34)cccc12,·,8,·,72*,·,27,34*,82*
CC1(C)CNc2cc(N)ccc2S1,-66,-18,1,66*,20,25,32*,43*
Cc1ccc(O)c(C(=O)/C=C/c2ccc3c(c2)OCCO3)c1,12,8,0,-3,11,4,·,·
CCCCC1=CC2=C(c3ccco3)C(=O)C(C)(OC(=O)c3ccc(OC)cc3)C(=O)C2=CN1C1CCCCC1 (stereo not given),-112,39*,·,52*,-8,46*,41*,59*
COc1cc(C)nc(NC(=O)NC(=O)c2ccc(C(F)(F)F)cc2)n1,·,4,·,-7,·,-1,·,·
CCOC(=O)c1nnn(-c2nonc2N)c1CSc1ccc(C)cc1,8,-3,-2,8,-9,3,·,·
O=C(COc1ncnc2ccc(Br)cc12)NC1CCCC1,·,6,·,5,·,-2,·,·
c1cc(CNc2ccc3c(c2)OCO3)ccn1,-51,27,-4,85*,24,86*,64*,81*
COc1ccc(NC(=O)CSc2nc3ccccc3c(=O)n2CCCO)cn1,·,2,·,16,·,9,·,·
CCOc1cccc(=O)c2c(C)n(-c3ccc(C(=O)O)cc3)c(C)c12,-51,29,0,86*,14,59*,36*,53*
Cc1ccc(C)c(NS(=O)(=O)c2cc3c4c(c2)CC(=O)N4CCC3)c1,·,-3,·,-2,·,8,·,·
O=C(O)c1ccccc1NS(=O)(=O)c1cccc(-n2sc3ccccc3c2=O)c1,·,10,·,56*,·,23,35*,68*
CC1CCN(C(c2ccc(N(C)C)cc2)c2nnnn2Cc2ccc(F)cc2)CC1 (stereo not given),-49,0,-1,1,18,2,·,·
Cc1nnc(SCC(=O)Nc2nccs2)n1N,·,3,·,-1,·,0,·,·
COC1CCCN(Cc2c(C(=O)N3CCN(C4CCCCC4)CC3)nc3ccccn23)C1 (stereo not given),·,35*,·,70*,·,61*,40*,42*
Cc1cc(NC(=O)Cn2nc(C(=O)O)c3ccccc3c2=O)c([N+](=O)[O-])cc1C,·,0,·,8,·,6,·,·
Cc1ccnc(N2C(=O)c3cccc4c([N+](=O)[O-])ccc(c34)C2=O)c1,25,77*,0,103*,·,88*,82*,119*
CNC(=O)c1cc(C(=O)c2ccc(C(F)(F)F)cc2F)c[nH]1,-11,2,0,66*,7,4,2,6
CCC1OC23CCCCC2C(C#N)(C(=N)O3)C1(C#N)C#N (stereo not given),-33,57*,2,78*,29,77*,4,7
Cc1oc(-c2cccs2)nc1CN1CCN(C(C)C)C(CCO)C1 (stereo not given),-29,-4,-2,49*,5,5,5,-1
Cn1c(SCC(=O)N/N=C/C=C\c2ccco2)nc2ccccc21,-37,3,2,29,24,12,·,·
CC1OC2(C)OC(=N)C1(C#N)C(C#N)(C#N)C2c1ccccc1 (stereo not given),-38,66*,-6,87*,20,55*,11,7
Cc1ccc(CNC(=O)CC(C)S(=O)(=O)c2ccc3c(c2)NC(=O)CS3)o1 (stereo not given),·,46*,·,86*,·,85*,8,-9
CCc1ccc[n+](-c2[nH]c(=O)sc2/C=N/NC([S-])=Nc2ccccc2)c1,-24,108*,-7,144*,47,122*,154*,185*
SMILES,Mcl1 Bid PPI,GLD-1 TGE inh,Mcl-1 Bim block,MCL1-BIM inh,Mcl1-Noxa inh,Bcl-xL primary,BCLXL inh confirm,MCL1 inh confirm
COc1ccc(C=NCC2COc3ccccc3O2)cc1OC (stereo not given),-10,1,-1,0,17,4,·,·
Cc1ccc(/C=C/C(=O)Nc2cccc3cccnc23)o1,-7,68*,1,84*,21,78*,32*,40*
O=C(Cc1cnn(-c2ccccc2)c1)c1ccc(O)c(O)c1O,-1,2,-2,64*,39,16,14,40
COc1ccc(/C=c2\s/c(=C/C(=O)c3ccc(C)cc3)[nH]c2=O)c(OC)c1,-21,-36,0,105*,9,103*,88*,97*
CSc1ncccc1C(=O)OCC(=O)Nc1nc(C)c(Cl)cc1Cl,·,0,·,·,·,·,·,·
Cc1ccc(C(=O)COC(=O)CNC(=O)Cc2ccccc2)cc1,·,-4,·,10,·,4,·,·
CCOC(=O)N1CCC(NC(=O)C2CCN(S(=O)(=O)N3CCCC3)CC2)CC1,-28,-2,-2,7,1,5,·,·
CC(OC(=O)CCN1C(=O)C2CC=CCC2C1=O)C(=O)c1ccc(F)cc1 (stereo not given),·,-1,·,-4,·,0,·,·
COc1ccc(/C=N/N=C2/NC(=O)CC(C(=O)O)S2)cc1 (stereo not given),1,-8,0,4,12,2,·,·
CCCN(CCC)C(=O)c1ccc2c(c1)N(CC)C(=O)c1ccccc1S2(=O)=O,·,72*,·,127*,·,117*,8,5
Cc1ccc(NC(=O)/C(C#N)=C(\N)C(Cl)(Cl)Cl)nc1,-4,43*,5,70*,8,72*,171*,185*
CCC(=O)OC1(C)C(=O)C=C2C=C(C3CC3)OC=C2C1=O (stereo not given),·,39*,·,63*,·,59*,25,31
COc1ccc(S(=O)(=O)NCc2ccc3c(c2)cc(C)n3C)cc1,-30,11,0,13,10,13,·,·
COc1ccc(-c2cnc(N)nc2-c2ccc(OCc3ccccc3)cc2O)cc1,-5,5,·,2,9,4,·,·
CC(CC(=O)N(C)CC(=O)Nc1ccc(N2CCOCC2)cc1)c1ccccc1 (stereo not given),·,4,·,0,·,2,·,·
